Laboratory results from PubChem BioAssay (EPA / NIEHS).
Records with an inconclusive call do not appear. Some structures have more than one record in an assay (separate samples or runs), and their calls can disagree. Active and inactive are the calls of the source. How the source made its calls, unless noted: active means hit-call score of the fitted dose curve at least 0.9, where 1 is the maximum; inconclusive means response in the unintended direction; inactive means score below 0.9.

How the values were obtained:
[1] = target: Glucocorticoid receptor (Homo sapiens) (UniProt P04150); test: ATG_GR_TRANS: Attagene TRANS-FACTORIAL HepG2 Assay for human Glucocorticoid Receptor (GR) (AID 2282978); details: HepG2 Attagene TRANS GR reporter, mRNA transcription;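 further: activators score as hits since higher reporter transcript over DMSO is fitted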
Method in brief: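 After 24 h incubation with test chemical, transfected HepG2 cells were lysed for RNA; reporter cDNA was amplified, FAM-labelled, HpaI-digested and sized on a capillary analyser. Signal gain relative to DMSO was scored.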

[2] = target: Bile acid receptor (Homo sapiens) (UniProt Q96RI1); test: ATG_FXR_TRANS: Attagene TRANS-FACTORIAL HepG2 Assay for Farnesoid X Receptor (FXR) (AID 2282979); details: HepG2 Attagene TRANS FXR-GAL4 reporter transcription;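 further: hits raise reporter mRNA above DMSO so AC50 marks FXR activation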
Method in brief: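 HepG2 cells were transiently transfected with GAL4-UAS reporters driven by chimeric NR-Gal4 proteins and dosed for 24 h. Reporter mRNA was quantified by RT-PCR, fluorescent labelling, HpaI digestion and capillary electrophoresis, with gain of signal scored versus DMSO.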

[3] = target: Oxysterols receptor LXR-alpha (Homo sapiens) (UniProt Q13133); test: ATG_LXRa_TRANS: Attagene TRANS-FACTORIAL HepG2 Assay for human Liver X Receptor alpha (LXRa) (AID 2282980); details: HepG2 Attagene TRANS reporter, LXRa transactivation
Method in brief: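 HepG2 cells transiently transfected with GAL4-UAS reporter units for chimeric NR-Gal4 proteins, exposed to chemicals for 24 h. Reporter mRNA quantified by RT-PCR and capillary electrophoresis; gain of signal fitted relative to DMSO.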

[4] = target: Oxysterols receptor LXR-beta (Homo sapiens) (UniProt P55055); test: ATG_LXRb_TRANS: Attagene TRANS-FACTORIAL HepG2 Assay for human Liver X Receptor beta (LXRb) (AID 2282981); details: HepG2 Attagene TRANS GAL4-LXRb reporter, mRNA
Method in brief: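 Readout: fluorescent reporter mRNA fragments resolved by capillary electrophoresis after RT-PCR. System: transiently transfected human HepG2, exogenous LXRb-Gal4 chimera driving GAL4-UAS reporter, 24 h dosing. Activity fitted upward against DMSO baseline.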

[5] = ATG_M_06_TRANS: Attagene TRANS-FACTORIAL HepG2 Assay for M06 Transcription Factor (Internal Marker) (AID 2282983); details: HepG2 Attagene TRANS M06 internal marker reporter;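 further: reporter transcript level by RT-PCR then capillary electrophoresis fluorescence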
Method in brief: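 mRNA levels of a reporter transcript, quantified as FAM fluorescence on capillary electrophoresis, served as readout. HepG2 cells expressing exogenous GAL4-chimera reporter constructs were exposed for 24 h. Gain of signal over DMSO was evaluated.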

[6] = target: Transcriptional activator Myb (Homo sapiens) (UniProt P10242); test: ATG_Myb_CIS: Attagene CIS-FACTORIAL HepG2 Assay for human Myeloblastosis (Myb) Proto-Oncogene Transcription Factor (AID 2282986; active means hit-call score of the fitted dose curve at least 0.9, where 1 is the maximum; inactive means score below 0.9); details: HepG2 Attagene CIS-FACTORIAL Myb reporter transcription; actives raise or lower the signal
Method in brief: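 After 24 h of compound dosing, total RNA from transfected HepG2 cells is reverse-transcribed and the reporter sequences amplified, labeled and separated by capillary electrophoresis. Values come from bidirectional fitting against DMSO.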

[7] = ATG_M_32_TRANS: Attagene TRANS-FACTORIAL HepG2 Assay for M32 Transcription Factor (Internal Marker) (AID 2282984); details: HepG2 Attagene TRANS M32 internal marker reporter;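 further: transcript level of a background control reporter unit measured by RT-PCR and capillary electrophoresis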
Method in brief: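 Read-out: fluorescent reporter cDNA fragments resolved by capillary electrophoresis after RT-PCR of total RNA. Transfected HepG2 cells were exposed to chemical for 24 h. Activity scored in the positive direction relative to DMSO.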

[8] = target: Nuclear receptor subfamily 4 group A member 2 (Homo sapiens) (UniProt P43354); test: ATG_NURR1_TRANS: Attagene TRANS-FACTORIAL HepG2 Assay for human Nuclear Receptor Related Protein 1 (NURR1) (AID 2282985); details: HepG2 Attagene TRANS reporter, mRNA readout
Method in brief: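 Read-out: reporter mRNA induction by RT-PCR plus capillary electrophoresis with fluorescence detection, after 24 h dosing of transfected HepG2 cells. Exogenous NR-Gal4 chimera activity drives GAL4-UAS reporter; activity fitted upward versus DMSO.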

[9] = target: Hepatocyte nuclear factor 4-alpha (Homo sapiens) (UniProt P41235); test: ATG_HNF4a_TRANS: Attagene TRANS-FACTORIAL HepG2 Assay for human Hepatocyte Nuclear Factor 4 alpha (HNF4a) (AID 2282982); details: HepG2 HNF4a transactivation reporter, mRNA readout
Method in brief: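 Transient MRTU transfection of HepG2, 24 h dosing. Readout: reporter mRNA via RT-PCR + capillary electrophoresis, fluorescence; activity fit upward relative to DMSO control.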

[10] = target: Estrogen-related receptor gamma (Homo sapiens) (UniProt P62508); test: ATG_ERRg_TRANS: Attagene TRANS-FACTORIAL HepG2 Assay for human Estrogen-Related Receptor gamma (ERRg) (AID 2282977); details: HepG2 Attagene TRANS reporter, ERRg transactivation;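 further: hits increase reporter signal over DMSO so potencies reflect activators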
Method in brief: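 Readout: fluorescent reporter-mRNA fragments resolved by capillary electrophoresis after RT-PCR and HpaI cut. Cells: transiently transfected HepG2 carrying GAL4-UAS reporters driven by exogenous NR-Gal4 chimeras, dosed 24 h. Activity fitted upward relative to DMSO baseline.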

Measured: AC50

Chain of Estrogen-related receptor gamma (Homo sapiens) (P62508 whole entry, looked up, the tested form may be a part): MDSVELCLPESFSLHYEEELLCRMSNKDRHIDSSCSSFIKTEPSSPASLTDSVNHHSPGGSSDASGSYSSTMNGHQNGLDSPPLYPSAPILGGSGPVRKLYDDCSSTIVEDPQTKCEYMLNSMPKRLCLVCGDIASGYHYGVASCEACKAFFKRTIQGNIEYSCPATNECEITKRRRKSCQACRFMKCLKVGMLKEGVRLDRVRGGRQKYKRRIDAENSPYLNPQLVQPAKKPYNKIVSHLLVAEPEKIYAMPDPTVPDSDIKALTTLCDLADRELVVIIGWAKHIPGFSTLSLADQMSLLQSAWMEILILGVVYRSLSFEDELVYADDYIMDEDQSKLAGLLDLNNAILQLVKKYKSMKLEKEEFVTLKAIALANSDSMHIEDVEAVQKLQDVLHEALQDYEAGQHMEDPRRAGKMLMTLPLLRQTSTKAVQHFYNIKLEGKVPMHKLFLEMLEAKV
Chain of Glucocorticoid receptor (Homo sapiens) (P04150 whole entry, looked up): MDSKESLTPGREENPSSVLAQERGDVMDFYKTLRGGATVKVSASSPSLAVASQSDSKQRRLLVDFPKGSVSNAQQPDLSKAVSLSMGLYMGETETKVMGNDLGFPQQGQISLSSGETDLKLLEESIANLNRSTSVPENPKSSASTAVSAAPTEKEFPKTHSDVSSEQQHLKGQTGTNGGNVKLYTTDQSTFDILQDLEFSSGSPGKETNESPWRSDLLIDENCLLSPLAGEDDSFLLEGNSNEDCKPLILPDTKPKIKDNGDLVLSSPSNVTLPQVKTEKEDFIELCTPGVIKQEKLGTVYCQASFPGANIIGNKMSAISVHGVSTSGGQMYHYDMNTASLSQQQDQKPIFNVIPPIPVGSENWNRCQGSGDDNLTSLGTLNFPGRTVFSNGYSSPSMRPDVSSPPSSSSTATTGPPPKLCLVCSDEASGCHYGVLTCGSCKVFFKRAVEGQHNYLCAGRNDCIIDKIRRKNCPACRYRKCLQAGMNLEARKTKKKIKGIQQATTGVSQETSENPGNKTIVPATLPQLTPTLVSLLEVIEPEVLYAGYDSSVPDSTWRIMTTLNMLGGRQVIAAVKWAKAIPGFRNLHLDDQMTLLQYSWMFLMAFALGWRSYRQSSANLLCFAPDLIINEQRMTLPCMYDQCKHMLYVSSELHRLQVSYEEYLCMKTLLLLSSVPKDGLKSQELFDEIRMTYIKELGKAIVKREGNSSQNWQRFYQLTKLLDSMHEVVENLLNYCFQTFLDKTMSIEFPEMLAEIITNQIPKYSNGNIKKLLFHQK
Chain of Oxysterols receptor LXR-alpha (Homo sapiens) (Q13133 whole entry, looked up, the tested form may be a part): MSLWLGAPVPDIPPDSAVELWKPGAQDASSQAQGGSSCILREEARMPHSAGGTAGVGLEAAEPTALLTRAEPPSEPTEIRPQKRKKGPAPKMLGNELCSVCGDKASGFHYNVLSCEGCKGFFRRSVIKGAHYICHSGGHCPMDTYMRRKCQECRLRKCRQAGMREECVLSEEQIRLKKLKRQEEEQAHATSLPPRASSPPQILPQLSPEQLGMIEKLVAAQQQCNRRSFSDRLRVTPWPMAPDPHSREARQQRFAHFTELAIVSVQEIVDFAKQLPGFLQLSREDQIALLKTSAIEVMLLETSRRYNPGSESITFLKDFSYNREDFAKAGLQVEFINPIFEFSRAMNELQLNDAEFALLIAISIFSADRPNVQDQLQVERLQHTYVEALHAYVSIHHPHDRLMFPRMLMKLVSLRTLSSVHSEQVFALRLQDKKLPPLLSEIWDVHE
Chain of Transcriptional activator Myb (Homo sapiens) (P10242 whole entry, looked up): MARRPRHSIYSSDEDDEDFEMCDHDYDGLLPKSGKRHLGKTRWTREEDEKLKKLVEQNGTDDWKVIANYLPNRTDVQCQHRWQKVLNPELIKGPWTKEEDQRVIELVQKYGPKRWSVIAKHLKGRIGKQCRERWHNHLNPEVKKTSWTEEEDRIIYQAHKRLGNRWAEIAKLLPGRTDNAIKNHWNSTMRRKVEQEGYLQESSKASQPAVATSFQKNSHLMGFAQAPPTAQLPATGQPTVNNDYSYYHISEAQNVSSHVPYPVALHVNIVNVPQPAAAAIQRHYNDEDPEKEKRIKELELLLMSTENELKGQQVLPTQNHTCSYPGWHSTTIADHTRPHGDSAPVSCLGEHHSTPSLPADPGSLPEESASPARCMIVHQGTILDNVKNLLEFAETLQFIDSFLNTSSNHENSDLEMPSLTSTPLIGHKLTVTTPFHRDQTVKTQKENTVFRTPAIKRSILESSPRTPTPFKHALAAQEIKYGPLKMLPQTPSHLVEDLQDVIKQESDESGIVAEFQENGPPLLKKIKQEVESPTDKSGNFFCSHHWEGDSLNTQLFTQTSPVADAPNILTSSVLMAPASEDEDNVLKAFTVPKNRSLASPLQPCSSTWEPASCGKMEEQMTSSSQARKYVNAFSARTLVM
Chain of Nuclear receptor subfamily 4 group A member 2 (Homo sapiens) (P43354 whole entry, looked up, the tested form may be a part): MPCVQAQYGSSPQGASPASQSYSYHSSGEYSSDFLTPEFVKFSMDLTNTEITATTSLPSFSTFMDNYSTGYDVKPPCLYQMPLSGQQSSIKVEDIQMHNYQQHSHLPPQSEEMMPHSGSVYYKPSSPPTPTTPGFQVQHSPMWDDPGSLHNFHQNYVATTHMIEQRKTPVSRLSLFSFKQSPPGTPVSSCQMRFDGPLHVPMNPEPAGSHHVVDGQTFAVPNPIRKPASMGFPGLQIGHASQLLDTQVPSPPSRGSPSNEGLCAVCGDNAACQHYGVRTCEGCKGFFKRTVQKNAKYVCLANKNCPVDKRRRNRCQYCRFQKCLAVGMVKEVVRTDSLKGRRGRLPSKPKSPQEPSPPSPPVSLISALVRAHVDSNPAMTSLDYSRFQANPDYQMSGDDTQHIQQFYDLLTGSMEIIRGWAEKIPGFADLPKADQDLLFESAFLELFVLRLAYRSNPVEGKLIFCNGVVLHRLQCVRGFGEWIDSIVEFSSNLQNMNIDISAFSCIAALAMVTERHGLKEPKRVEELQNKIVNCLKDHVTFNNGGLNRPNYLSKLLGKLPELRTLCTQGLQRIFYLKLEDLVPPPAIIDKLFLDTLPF
Chain of Bile acid receptor (Homo sapiens) (Q96RI1 whole entry, looked up, the tested form may be a part): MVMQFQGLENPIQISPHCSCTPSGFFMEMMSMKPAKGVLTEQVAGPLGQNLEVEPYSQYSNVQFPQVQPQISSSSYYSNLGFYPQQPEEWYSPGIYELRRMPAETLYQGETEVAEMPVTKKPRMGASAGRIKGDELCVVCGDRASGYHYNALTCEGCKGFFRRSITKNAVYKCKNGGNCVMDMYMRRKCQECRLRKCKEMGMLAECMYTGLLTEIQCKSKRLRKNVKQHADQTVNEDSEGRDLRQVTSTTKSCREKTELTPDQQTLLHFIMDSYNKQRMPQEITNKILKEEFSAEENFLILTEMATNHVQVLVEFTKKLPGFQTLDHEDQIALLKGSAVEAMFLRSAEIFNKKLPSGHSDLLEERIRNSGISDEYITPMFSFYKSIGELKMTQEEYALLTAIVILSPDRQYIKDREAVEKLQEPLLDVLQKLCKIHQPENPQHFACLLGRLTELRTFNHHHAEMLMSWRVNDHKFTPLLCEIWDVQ
Chain of Oxysterols receptor LXR-beta (Homo sapiens) (P55055 whole entry, looked up, the tested form may be a part): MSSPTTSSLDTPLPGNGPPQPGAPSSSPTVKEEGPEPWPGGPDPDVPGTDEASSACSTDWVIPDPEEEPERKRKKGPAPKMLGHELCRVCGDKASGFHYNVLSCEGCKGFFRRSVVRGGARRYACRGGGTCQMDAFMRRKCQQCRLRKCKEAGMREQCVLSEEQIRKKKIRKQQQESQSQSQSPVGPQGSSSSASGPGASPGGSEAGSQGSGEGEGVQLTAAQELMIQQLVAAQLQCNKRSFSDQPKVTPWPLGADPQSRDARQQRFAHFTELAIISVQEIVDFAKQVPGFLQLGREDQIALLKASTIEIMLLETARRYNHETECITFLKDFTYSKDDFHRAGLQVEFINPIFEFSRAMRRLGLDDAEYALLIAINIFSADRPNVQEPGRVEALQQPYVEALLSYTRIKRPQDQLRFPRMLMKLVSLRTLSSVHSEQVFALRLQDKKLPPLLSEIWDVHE
Chain of Hepatocyte nuclear factor 4-alpha (Homo sapiens) (P41235 whole entry, looked up): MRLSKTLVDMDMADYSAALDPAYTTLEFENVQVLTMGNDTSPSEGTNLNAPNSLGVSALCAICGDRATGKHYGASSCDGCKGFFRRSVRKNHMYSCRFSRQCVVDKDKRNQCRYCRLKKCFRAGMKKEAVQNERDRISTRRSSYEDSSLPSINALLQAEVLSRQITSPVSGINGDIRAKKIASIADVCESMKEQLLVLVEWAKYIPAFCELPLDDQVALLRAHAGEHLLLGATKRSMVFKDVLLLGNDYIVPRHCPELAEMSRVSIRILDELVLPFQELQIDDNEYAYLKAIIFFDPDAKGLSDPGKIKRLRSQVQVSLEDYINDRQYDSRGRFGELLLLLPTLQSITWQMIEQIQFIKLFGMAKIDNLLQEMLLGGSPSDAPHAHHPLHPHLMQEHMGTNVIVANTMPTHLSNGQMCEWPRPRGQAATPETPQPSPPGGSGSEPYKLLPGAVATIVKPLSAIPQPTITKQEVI

C=C(C)C(=O)OCCC(F)(F)C(F)(F)C(F)(F)C(F)(F)C(F)(C(F)(F)F)C(F)(F)F
inactive: [1] | [2] | [3] | [4] | [5] | [6]

CCN(CC)c1ccc2c(C)cc(=O)oc2c1
active: [3] 26.2 µM
not listed: [5] | [9] | [10]
inactive: all other assays above

O=C(O)C(F)(OC(F)(F)C(F)(OC(F)(F)C(F)(F)C(F)(F)F)C(F)(F)F)C(F)(F)F (stereo not given)
not listed: [8] | [10]
inactive: all other assays above

Nc1cc(Cl)c(N)c(Cl)c1
inactive: [1] | [2] | [3] | [4] | [9] | [6]

C=C(C)C(=O)OCC(F)(F)C(F)(F)C(F)(F)C(F)(F)C(F)(F)C(F)(F)C(F)(F)F
inactive: [1] | [3] | [4] | [5] | [6]

C=CC(F)(F)C(F)(F)C(F)(F)C(F)(F)C(F)(F)C(F)(F)C(F)(F)C(F)(F)C=C
inactive: [1] | [2] | [3] | [4] | [7] | [6]

O=C(O)C(F)(F)C(F)(F)F
not listed: [8] | [10]
inactive: all other assays above

O=C(O)C=C(C(F)(F)F)C(F)(F)F
not listed: [2] | [8] | [10]
inactive: all other assays above

FC(F)(F)C(F)(F)C(F)(F)C(F)(F)C(F)(F)CCI
not listed: [5] | [9] | [10]
inactive: all other assays above

FC(F)(I)C(F)(F)C(F)(F)C(F)(F)I
inactive: [10] | [3] | [7] | [8] | [6]

O=C(CC(=O)C(F)(F)C(F)(F)F)C(F)(F)F
not listed: [8] | [9] | [10]
inactive: all other assays above

O=C(O)C(F)(F)C(F)(F)C(F)(F)C(F)(F)C(F)(F)C(F)(F)C(F)(F)C(F)(F)Cl
active: [2] 82.3 µM
inactive: [1] | [2] | [3] | [4] | [9] | [5] | [7] | [6]

O=C(O)C(F)(F)C(F)(F)OC(F)(F)F
inactive: [1] | [3] | [4] | [5] | [7] | [6]

CCc1ccc(C(c2ccc(CC)cc2)C(Cl)Cl)cc1
inactive: [1] | [2] | [4] | [5] | [7] | [6]

[Co]
inactive: [10] | [3] | [4] | [7] | [8] | [6]

FC(F)(F)C(F)(F)C(F)(F)CI
inactive: [10] | [3] | [4] | [9] | [6]

OCCCC(F)(F)C(F)(F)C(F)(F)F
not listed: [9] | [10]
inactive: all other assays above

CCCCCCCCC(F)(F)C(F)(F)C(F)(F)C(F)(F)C(F)(F)C(F)(F)F
not listed: [3] | [9] | [10]
inactive: all other assays above

FC(F)(F)C(F)(F)C(F)(F)C(F)(F)C(F)(F)C(F)(F)C(F)(F)C(F)(F)F
not listed: [8] | [10]
inactive: all other assays above

FC(F)(F)C(F)(F)C(F)(F)C(F)(F)C(F)(F)C(F)(F)CCS
inactive: [10] | [3] | [4] | [5] | [7] | [6]

c1ccc(-c2ccccc2-c2ccccc2)cc1
inactive: [1] | [2] | [4] | [6]

CC(CCl)OP(=O)(OC(C)CCl)OC(C)CCl (stereo not given)
inactive: [1] | [2] | [3] | [5] | [8] | [6]

C1COCCN1
inactive: [4] | [9] | [5] | [7] | [8] | [6]
